Assay [1] can be described thus: NCI Yeast Anticancer Drug Screen. Data for the rad50 strain (AID 155).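 Further: 0% = growth of vehicle-only cultures of the same strain.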 The following applies: S. cerevisiae rad50 strain growth inhibition; at 50.0 µM; stronger effect = higher value. A digest of the protocol: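 Readout: growth inhibition relative to vehicle-treated cultures. Compound exposure was carried out in a genetically defined yeast strain deficient in DNA damage repair.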

Assay [2] is described as follows: NCI Yeast Anticancer Drug Screen. Data for the mec2-1 strain (AID 157). The note with it: S. cerevisiae mec2-1 strain, at 50.0 µM, stronger effect = higher value. The gist of the method:
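Growth inhibition is read against vehicle-treated controls after compound exposure of the mec2-1 yeast strain, which is defective in DNA damage repair or cell cycle control.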

A short description of assay [3]: NCI Yeast Anticancer Drug Screen. Data for the sgs1 mgt1 strain (AID 161).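 Further: 0% = growth of cultures given vehicle only.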 The note with it: S. cerevisiae sgs1 mgt1 strain, at 50.0 µM, stronger effect = higher value. The gist of the method:
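Percent growth inhibition was derived by comparing compound-exposed mutant yeast with vehicle-exposed cultures. The strain carries alterations in DNA damage repair.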

The nature of assay [4]: NCI Yeast Anticancer Drug Screen. Data for the cln2 rad14 strain (AID 165).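 Further: 0% = growth equal to vehicle treated cultures.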 The following applies: S. cerevisiae cln2 rad14 strain, at 50.0 µM, stronger effect = higher value. The gist of the method: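 Growth inhibition, relative to vehicle-treated controls, is the read-out. The test organism is a yeast strain with defined genetic alterations, cln2 rad14.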
A short description of assay [5]: NCI Yeast Anticancer Drug Screen. Data for the bub3 strain (AID 167). The following applies: S. cerevisiae bub3 mutant strain, at 50.0 µM, stronger effect = higher value. The gist of the method: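 Readout: yeast growth inhibition, expressed relative to vehicle-only wells. The test organism is a mutant strain from a panel with lesions in DNA repair or checkpoint genes.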
Assay [6] in a line: NCI Yeast Anticancer Drug Screen. Data for the mlh1 rad18 strain (AID 175). The following applies: S. cerevisiae mlh1 rad18 strain growth inhibition; at 50.0 µM; stronger effect = higher value. The gist of the method:
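Cells of a genetically altered yeast strain, deficient in DNA damage repair, were treated with compound. Their growth was then compared with that of vehicle-treated cultures to give inhibition.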

The results in this text go back to PubChem BioAssay (NCI).

The panel holds about 79,000 compounds, 15% with a hit somewhere; the sample as a whole holds those more often. Unmarked numbers belong to inactive results. The source made the active and inactive calls. No stated cut-off is given here; in the data, active means growth inhibition above about 70%; inactive means the rest.

Consider `Cc1cncc(NS(=O)(=O)c2ccc(N)cc2)n1`, for which the growth inhibition in assay [1] was 0.7%; in assay [2], 8.7%; in assay [3], -5.45%; in assay [4], -13.9%; in assay [5], 10%; in assay [6], 6.9%.

Take `c1ccc2c(c1)ncc1cccn12`: the growth inhibition in assay [1] was 5.15%; in assay [2], -10.9%; in assay [3], 0.65%; in assay [4] it was 3.45%; in assay [5], 7.7%; in assay [6], 1.25%.

Consider `BrCCCC1OCCO1`, for which the growth inhibition in assay [1] is 93.8% (active); in assay [2] it was 53%; in assay [3] it was 85.8% (active); in assay [4] it was 43.5%; in assay [5] it was 73.4% (active); in assay [6], 60.2%.

As for `OC1COCOC1C(O)C1OCOCC1O` (stereo unspecified), the growth inhibition in assay [1] is 3%; in assay [2], 9.8%; in assay [3], 7.85%; in assay [4], 4.3%; in assay [5] it was -6.15%; in assay [6], 1.75%.

`NC(=O)c1ccccc1N=NNc1ccccc1`: the growth inhibition in assay [1] was 17.5%; in assay [2], -4.65%; in assay [3], 2.8%; in assay [4] it was -28.5%; in assay [5] it was -25.1%; in assay [6] it was 16.1%.

Turning to `COc1cc(NC(=O)CC(C)=O)cc(OC)c1`, the growth inhibition in assay [1] is -4%; in assay [2], -5%; in assay [3] it was -10%; in assay [4] it was 3.2%; in assay [5], -18.4%; in assay [6] it was -2.5%.

On to `CC1=C(C(=O)OCCO[N+](=O)[O-])C(c2ccccc2C(F)(F)F)C(C(=O)OC(C)C)=C(C)N1` (stereo unspecified), for which the growth inhibition was 45.5% in assay [1]; 17.4% in assay [2]; 32.9% in assay [3]; 53% in assay [4]; 30% in assay [5]; -27.1% in assay [6].

On to `CN(C)Cc1cc(C(C)(C)C)cc(CNC2CCCCC2)c1O`, for which the growth inhibition in assay [1] was -2.9%; in assay [2], -6.45%; in assay [3], -26.9%; in assay [4], -6.4%; in assay [5] it was -24.4%; in assay [6], 19.9%.

With `COc1cc(CC2C(=O)NC(=O)NC2=O)ccc1OCc1ccccc1`, the growth inhibition in assay [1] was 17.8%; in assay [2] it was -7.75%; in assay [3] it was -5.1%; in assay [4] it was -19.4%; in assay [5], -21.4%; in assay [6], -47%.

As to `CCCNc1nc(C)nc2[nH]cc(C)c12`, the growth inhibition in assay [1] is 7.35%; in assay [2] it was -5.1%; in assay [3], -3.15%; in assay [4] it was -31.1%; in assay [5], -7.7%; in assay [6], -7.65%.

For the compound `CN(C)c1ccc(/C=C(\C#N)C(=O)c2ccccc2)cc1Br`, the growth inhibition in assay [1] is 0.55%; in assay [2] it was -6.1%; in assay [3] it was 1.85%; in assay [4] it was 22.7%; in assay [5] it was -15.2%; in assay [6] it was 13.8%.

For the compound `COc1ccc(/C=C2\CCN=C2c2ccccc2)cc1OC`, the growth inhibition was -1.65% in assay [1]; -1.85% in assay [2]; 2.85% in assay [3]; -23.3% in assay [4]; 4.4% in assay [5]; 2.65% in assay [6].

For `CC(C)CCCCC(C)(C)OC(=O)NC(N)=O`, the growth inhibition in assay [1] was 7.25%; in assay [2] it was 2%; in assay [3], 12.2%; in assay [4] it was 17.1%; in assay [5], -17.6%; in assay [6], 9.85%.

In the case of `NNC(=O)Sc1ccccc1`, the growth inhibition was -14.8% in assay [1]; 9.65% in assay [2]; -12.8% in assay [3]; -31.9% in assay [4]; -12.3% in assay [5]; -0.45% in assay [6].

As for `CN1CCc2nc(N)nc(-c3nc(N)nc4c3CN(C)CC4)c2C1`, the growth inhibition in assay [1] is -3.15%; in assay [2], -12.2%; in assay [3], -11.4%; in assay [4], -17.1%; in assay [5], -37.1%; in assay [6], -1.8%.

With `[N-]=[N+]=Nc1ccc(-c2nc(N)nc(N)n2)cc1`, the growth inhibition was 11.8% in assay [1]; 0.35% in assay [2]; -2.55% in assay [3]; -4.75% in assay [4]; 6.9% in assay [5]; 15.2% in assay [6].

For `COc1cccc(NC(=O)NC(C)(C)C)c1`, the growth inhibition in assay [1] was 8.2%; in assay [2], -16.1%; in assay [3], 1.2%; in assay [4], -42.1%; in assay [5], -0.7%; in assay [6] it was -0.05%.

For the compound `Cn1c(N)c(NC(=S)NCC2CCCCC2)c(=O)n(C)c1=O`, the growth inhibition in assay [1] is -2.8%; in assay [2] it was -5%; in assay [3], -1.2%; in assay [4] it was -9.6%; in assay [5], -3.6%; in assay [6], 1.5%.

On to `C=C(C(=O)NC1CCCCC1)c1ccccc1`, for which the growth inhibition in assay [1] was -9.2%; in assay [2] it was -22.4%; in assay [3], -8.2%; in assay [4], -12.4%; in assay [5], 8.25%; in assay [6], 0%.

As to `CCC(C(=O)O)(C(C)C)C(C)C`, the growth inhibition is 5.8% in assay [1]; 30.9% in assay [2]; 12.9% in assay [3]; 12.4% in assay [4]; -0.05% in assay [5]; 8.1% in assay [6].

Take `N#CC(C#N)=Cc1cccc(Oc2ccccc2)c1`: the growth inhibition in assay [1] is 57.1%; in assay [2], -2.8%; in assay [3] it was 9.6%; in assay [4], 8.65%; in assay [5], -8.65%; in assay [6], -15.7%.
